The nature of assay [1]: P. berghei load reduction in hepatocytes – cell-based, HepG2, luciferase luminescence, HepG2 viability, primary screen (AID 624349).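 Further: 100% = mean of DMSO negative control wells on the same plate.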 The conditions noted are these: P. berghei liver stage in HepG2, luciferase luminescence, concentration not given here; parasite load remaining: stronger effect = lower value; viability: measured here: HepG2 viability without parasites.
Assay [2] in a line: viability loss with induced miR-34 in A549 – imaging, A549 dox-inducible miR-34, nuclei and caspase counts, primary screen (AID 1347080;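 active means compounds whose cell count with miR-34 switched on is under 0.7 times the count with it off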). The conditions noted are these: A549 miR-34 inducible, Hoechst nuclei count, 48 h.
Assay [3] is described as follows: chitosan synthesis blockers in C. neoformans – flow cytometry, Cibacron Brilliant Red staining (AID 1347148; call rule not given here;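 further: compound exposure lasted three days at 37 degrees C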). As to conditions: Cryptococcus neoformans chitosan, stronger effect = lower value; at 10 µM unless noted. (In flow cytometry, cells or beads pass a laser one at a time.)
A short description of assay [4]: compounds altering viability of human ES cells (AID 493140; call rule not given here;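 further: cells exposed to compounds for four days before counting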). The conditions noted are these: human embryonic stem cell survival screen; stronger effect = higher value.
The mark [5] stands for this setting: stronger effect = lower value, cell number ratio, induced over uninduced.
The mark [6] stands for this setting: measured here: relative caspase fold change +Dox/-Dox.
Where [7] appears, read: measured here: total cells with miR-34 induction, stronger effect = lower value.
Setting [8] is: measured here: total cells without miR-34 induction.

The structures appear in SMILES notation. “And” between values parts separate entries of the source, which are not always exact repeats. Identical values can stand only once. The source made the active and inactive calls. Unless noted, no stated cut-off is given here; in the data, active means parasite load remaining mostly below about 12% (no sharp cut-off); inactive means mostly above about 10%.

Here are results for 19 molecules from PubChem BioAssay.

What is called viability is a read-out of living cells in per cent, often relative to untreated cells. As to `CC[C@H]1C2C[C@H]3[C@@H]4N(C)c5ccccc5C45C[C@H](C2[C@H]5O)N3[C@@H]1O` (some centres not stated), the parasite load remaining in assay [1] was 126% (inactive). The viability in assay [1] was found to be 98.7%. The fold change was 0.84 (inactive) in assay [2] (setting [5]) and 1.31 in assay [2] (setting [6]). The cell count in assay [2] (setting [7]) amounted to 8780; in assay [2] (setting [8]) it was 10400.
For `c1cncc([C@H]2CCCCN2)c1`, in assay [1], the parasite load remaining is 92.6% (inactive). Also, the viability in assay [1] is 99.3%. In addition, the fold change in assay [2] (setting [5]) is 0.89 (inactive); in assay [2] (setting [6]) it was 1.12. In addition, the cell count in assay [2] (setting [7]) was determined as 8860; in assay [2] (setting [8]), 9960.
As for `C=C[C@]12CN(C)[C@@H]3[C@H]4COC(CC41)[C@]1(C(=O)Nc4ccccc41)[C@@H]32`, the parasite load remaining in assay [1] is 100% (inactive). Also, the viability in assay [1] amounted to 94.8%. In addition, the fold change is 0.845 (inactive) in assay [2] (setting [5]) and 1.55 in assay [2] (setting [6]). Further, the results for the cell count in assay [2] (setting [7]) and in assay [2] (setting [8]) were 8470 and 10000, respectively.
In the case of `CCCCCc1cc(O)c2c(c1)OC(C)(C)[C@H]1CCC(C(=O)O)=CC21` (some centres not stated), the fold fluorescence in assay [3] is 7.25 (inactive).
Turning to `CC(=O)O[C@H]1C[C@H](O[C@H]2[C@@H](O)C[C@H](O[C@H]3[C@@H](O)C[C@H](O[C@H]4CC[C@@]5(C)[C@H](CC[C@]6(C)[C@]5(C)C[C@@H](O)[C@]5(C)[C@@H](C7=CC(=O)OC7)CC[C@@]56O)C4)O[C@@H]3C)O[C@@H]2C)O[C@H](C)[C@H]1O[C@@H]1O[C@H](CO)[C@@H](O)[C@H](O)[C@H]1O`, in assay [1], the parasite load remaining was 0.31% (inactive). For the same molecule, the viability in assay [1] amounted to 66.6%. Further, the fold change is 0.992 (inactive) in assay [2] (setting [5]) and 1.14 in assay [2] (setting [6]). Further, the values for the cell count in assay [2] (setting [7]) and in assay [2] (setting [8]) were 808 and 815, respectively.
For `CC(=O)NC1C(OC2OC(CC(O)C3OC(n4ccc(=O)[nH]c4=O)C(O)C3O)C(O)C(O)C2NC(=O)/C=C\CC(C)C)OC(CO)C(O)C1O` (configuration not stated), the fold fluorescence in assay [3] was 7.24 [at 69.6 µM] (inactive).
On to `COc1cc2c3cc1Oc1cc(ccc1O)C[C@@H]1c4c(cc(OC)c(O)c4Oc4cccc(c4)C[C@@H]3N(C)CC2)CC[N+]1(C)C`, for which, in assay [4], the survival is 7.17 (inactive). In assay [1], the parasite load remaining is 52.1% (inactive) and 85.1% (inactive). For the same molecule, in assay [1], the viability was 113% and 81.4%. Also, the fold change is 0.822 (inactive) in assay [2] (setting [5]) and 1.32 in assay [2] (setting [6]). The values for the cell count in assay [2] (setting [7]) and in assay [2] (setting [8]) were 8210 and 9980, respectively.
Consider `CC1=C2C[C@@H]3[C@H](CC=C4C[C@H](O)CC[C@]43C)[C@H]2CC[C@@]12O[C@H]1C[C@@H](C)CN[C@@H]1[C@@H]2C`, for which the fold fluorescence in assay [3] was 14.9 [at 121.5 µM] (inactive).
As for `CN1CCC2=C[C@H](O)[C@H]3OC(=O)c4cc5c(cc4[C@H]3[C@@H]21)OCO5`, the parasite load remaining in assay [1] was 42.8% (inactive). Further, the viability in assay [1] was 96.9%. Further, the fold change in assay [2] (setting [5]) was 0.881 (inactive); in assay [2] (setting [6]) it was 1.04. Also, the cell count in assay [2] (setting [7]) was 6350; in assay [2] (setting [8]) it was 7210.
Take `O=c1ccc2cc(OC3O[C@H](CO)[C@@H](O)[C@H](O)[C@H]3O)c(O)cc2o1` (some centres not stated): the parasite load remaining in assay [1] was 70.5% (inactive). The viability in assay [1] is 96.1%. The fold change in assay [2] (setting [5]) is 0.976 (inactive); in assay [2] (setting [6]) it was 0.932. The results for the cell count in assay [2] (setting [7]) and in assay [2] (setting [8]) were 9360 and 9590, respectively.
Turning to `CC(Cc1ccccc1)NCCC(c1ccccc1)c1ccccc1` (configuration not stated) (tested in a mixture with another compound), in assay [1], the parasite load remaining was 65.1% (inactive). The viability in assay [1] was found to be 77.8%. Further, the fold change was 0.804 (inactive) in assay [2] (stronger effect = lower value) and 1.52 in assay [2] (setting [6]). The results for the cell count in assay [2] (setting [7]) and in assay [2] (setting [8]) were 5460 and 6790, respectively.
`COc1cc2c(cc1O)[C@@H]1Cc3ccc(OC)c(O)c3CN1CC2`: the parasite load remaining in assay [1] is 152% (inactive). Further, the viability in assay [1] was 92.5%. Besides, the values for the fold change in assay [2] (setting [5]) and in assay [2] (setting [6]) were 0.78 (inactive) and 1.3, respectively. The values for the cell count in assay [2] (setting [7]) and in assay [2] (setting [8]) were 2600 and 3330, respectively.
As for `CCN1C[C@@]2(COC)C3[C@@H](OC)[C@H]4[C@@H]1[C@@]3(C1C[C@@]3(O)[C@H](OC(=O)c5ccccc5)C1[C@]4(OC(C)=O)[C@@H](O)[C@H]3OC)[C@@H](OC)C[C@H]2O` (some centres not stated), the survival in assay [4] was 3.83 (inactive). For the same molecule, the parasite load remaining in assay [1] is 56% (inactive) and 73.1% (inactive). For the same molecule, in assay [1], the viability is 104% and 80.1%. The fold change in assay [2] (stronger effect = lower value) is 0.874 (inactive); in assay [2] (setting [6]), 1.14. Besides, the cell count in assay [2] (setting [7]) was 8650; in assay [2] (setting [8]) it was 9900.
Regarding `CN1C2CCCC1CC(=O)C2`, in assay [4], the survival is 10.2 (inactive). The parasite load remaining in assay [1] was 169% (inactive) and 77.1% (inactive). For the same molecule, the viability in assay [1] was 110% and 77.5%. In addition, the results for the fold change in assay [2] (setting [5]) and in assay [2] (setting [6]) were 0.891 (inactive) and 1.28, respectively. Also, the cell count in assay [2] (setting [7]) worked out at 9180; in assay [2] (setting [8]), 10300.
Regarding `CN1[C@@H]2CC(=O)C[C@H]1[C@H](O)C2`, the parasite load remaining in assay [1] was 87.8% (inactive). The viability in assay [1] came out at 81.1%. The fold change in assay [2] (setting [5]) is 0.914 (inactive); in assay [2] (setting [6]) it was 0.592. The values for the cell count in assay [2] (setting [7]) and in assay [2] (setting [8]) were 8350 and 9140, respectively.
In the case of `C[C@@H]1O[C@@H](O[C@@H]2C=C3CCC4C(CC[C@]5(C)[C@@H](c6ccc(=O)oc6)CC[C@]45O)[C@@]3(C)CC2)[C@H](O)[C@H](O)[C@H]1O` (some centres not stated), the parasite load remaining in assay [1] is 0.58% (inactive). The viability in assay [1] is 13.4%. Further, the fold change is 1.51 (inactive) in assay [2] (setting [5]) and 0.74 in assay [2] (setting [6]). Besides, the values for the cell count in assay [2] (setting [7]) and in assay [2] (setting [8]) were 696 and 460, respectively.
Turning to `C[C@H]1O[C@@H](OC2CC[C@]3(C=O)[C@H]4CC[C@]5(C)[C@@H](C6=CC(=O)OC6)CC[C@]5(O)[C@@H]4CC[C@]3(O)C2)C[C@H](O)[C@@H]1O` (some centres not stated), in assay [1], the parasite load remaining is 0.83% (inactive). For the same molecule, in assay [1], the viability was 69.5%. For the same molecule, the fold change in assay [2] (setting [5]) is 0.718 (inactive); in assay [2] (setting [6]) it was 1.73. Moreover, the cell count in assay [2] (setting [7]) is 1040; in assay [2] (setting [8]), 1440.
As to `C[N+]1=Cc2cc3c(cc2CC1)OCO3`, the parasite load remaining in assay [1] is 30.1% (inactive). Also, the viability in assay [1] amounted to 46.5%. Further, the fold change in assay [2] (setting [5]) is 0.917 (inactive); in assay [2] (setting [6]) it was 1.08. Further, the cell count in assay [2] (setting [7]) amounted to 9060; in assay [2] (setting [8]), 9880.
Take `CC[C@@H](C)C(=O)O[C@H]1[C@H](O)[C@H]2[C@@H](CN3C[C@@H](C)CC[C@H]3[C@@]2(C)O)C2C[C@]34O[C@@]5(O)[C@@H](OC(=O)[C@](C)(O)CC)CC[C@@]3(C)[C@@H]5[C@@H](OC(C)=O)[C@@H](OC(C)=O)[C@H]4[C@@]21O` (some centres not stated): the parasite load remaining in assay [1] was 119% (inactive). Also, the viability in assay [1] worked out at 111%. In addition, the fold change is 0.898 (inactive) in assay [2] (setting [5]) and 1.61 in assay [2] (setting [6]). Also, the cell count in assay [2] (setting [7]) was determined as 9180; in assay [2] (setting [8]) it was 10200.
